{"source": "ChEMBL document CHEMBL1157539", "about": "“Thousands of chemical starting points for antimalarial lead identification” (Nature, 2010)", "assay_type_in_all_cases": "functional", "key": {"Plasmodium falciparum [1]": {"test_system": "Plasmodium falciparum", "test": "GSK_TCMDC: Inhibition of Plasmodium falciparum 3D7 in whole red blood cells, using parasite LDH activity as an index of growth. Test compounds present at 2uM"}, "Plasmodium falciparum [2]": {"test_system": "Plasmodium falciparum", "test": "GSK_TCMDC: Inhibition of Plasmodium falciparum Dd2 in whole red blood cells, using parasite LDH activity as an index of growth. Test compounds present at 2uM"}, "HepG2": {"test_system": "HepG2", "test": "GSK_TCMDC: Percent inhibition of human HepG2 cell line. Test compounds present at 10uM."}}, "data": [{"smiles": "Oc1cc(NCc2ccccc2NCc2ccc(Cl)c(Cl)c2)nc2ccccc12", "values": [{"measurement": "Inhibition", "setting": "Plasmodium falciparum [1]", "value": 93, "unit": "%"}, {"measurement": "Inhibition", "setting": "Plasmodium falciparum [2]", "value": 98, "unit": "%"}, {"measurement": "Inhibition", "setting": "HepG2", "value": 10, "unit": "%"}]}, {"smiles": "Cc1ccc(N2CCN(C(=O)c3cccc(-c4cncc5nc(-c6ccco6)n(C)c45)c3)CC2)nc1", "values": [{"measurement": "Inhibition", "setting": "Plasmodium falciparum [1]", "value": 94, "unit": "%"}, {"measurement": "Inhibition", "setting": "Plasmodium falciparum [2]", "value": 91, "unit": "%"}, {"measurement": "Inhibition", "setting": "HepG2", "value": 0, "unit": "%"}]}, {"smiles": "CN(C)CCOc1cc(NC(=O)/C=C/c2cccc3ccccc23)ccc1I", "values": [{"measurement": "Inhibition", "setting": "Plasmodium falciparum [1]", "value": 98, "unit": "%"}, {"measurement": "Inhibition", "setting": "Plasmodium falciparum [2]", "value": 7, "unit": "%"}, {"measurement": "Inhibition", "setting": "HepG2", "value": 55, "unit": "%"}]}, {"smiles": "COc1ccc(CCN(C)CCCOc2ccc(NC(=O)c3cccc4c(=O)c5ccccc5[nH]c34)cc2)cc1OC", "values": [{"measurement": "Inhibition", "setting": "Plasmodium falciparum [1]", "value": 94, "unit": "%"}, {"measurement": "Inhibition", "setting": "Plasmodium falciparum [2]", "value": 45, "unit": "%"}, {"measurement": "Inhibition", "setting": "HepG2", "value": 80, "unit": "%"}]}, {"smiles": "CC1CN(Cc2cccc(F)c2)CCN1c1ccc(NC(=O)c2ccc(F)cc2)cc1.O=C(O)C(F)(F)F", "note": "(stereo not drawn)", "values": [{"measurement": "Inhibition", "setting": "Plasmodium falciparum [1]", "value": 96, "unit": "%"}, {"measurement": "Inhibition", "setting": "Plasmodium falciparum [2]", "value": 92, "unit": "%"}, {"measurement": "Inhibition", "setting": "HepG2", "value": 0, "unit": "%"}]}, {"smiles": "O=C(Nc1ccc(Cl)cc1)c1cccc(CN2CCCN(Cc3cccc(O)c3)CC2)c1.O=C(O)C(F)(F)F", "values": [{"measurement": "Inhibition", "setting": "Plasmodium falciparum [1]", "value": 98, "unit": "%"}, {"measurement": "Inhibition", "setting": "Plasmodium falciparum [2]", "value": 43, "unit": "%"}, {"measurement": "Inhibition", "setting": "HepG2", "value": 14, "unit": "%"}]}, {"smiles": "CC(Cc1ccc(OCCCCOc2ccccc2)cc1)NCCc1ccc(Oc2ccccc2)cc1", "note": "(stereo not drawn)", "values": [{"measurement": "Inhibition", "setting": "Plasmodium falciparum [1]", "value": 89, "unit": "%"}, {"measurement": "Inhibition", "setting": "Plasmodium falciparum [2]", "value": 95, "unit": "%"}, {"measurement": "Inhibition", "setting": "HepG2", "value": 99, "unit": "%"}]}, {"smiles": "CC1CCN(CC[C@H]2CCCN2S(=O)(=O)c2cccc(NC(=O)c3ccc(-c4ccc(Cl)cc4)o3)c2)CC1", "values": [{"measurement": "Inhibition", "setting": "Plasmodium falciparum [1]", "value": 100, "unit": "%"}, {"measurement": "Inhibition", "setting": "Plasmodium falciparum [2]", "value": 65, "unit": "%"}, {"measurement": "Inhibition", "setting": "HepG2", "value": 45, "unit": "%"}]}, {"smiles": "COc1ccc2ccccc2c1CON1C(=N)N=C(N)NC1(C)C.Cl", "values": [{"measurement": "Inhibition", "setting": "Plasmodium falciparum [1]", "value": 94, "unit": "%"}, {"measurement": "Inhibition", "setting": "Plasmodium falciparum [2]", "value": 5, "unit": "%"}, {"measurement": "Inhibition", "setting": "HepG2", "value": 25, "unit": "%"}]}, {"smiles": "CC[C@H](C)CNC(=O)c1cncc(-c2ccc(CN3CCC(N4CCCC4)CC3)cc2)c1.O=C(O)C(F)(F)F", "values": [{"measurement": "Inhibition", "setting": "Plasmodium falciparum [1]", "value": 100, "unit": "%"}, {"measurement": "Inhibition", "setting": "Plasmodium falciparum [2]", "value": 100, "unit": "%"}, {"measurement": "Inhibition", "setting": "HepG2", "value": 0, "unit": "%"}]}, {"smiles": "Cc1cc(N(C)C)nc(Nc2ccc(NC(=O)c3ccccc3C)cc2)n1", "values": [{"measurement": "Inhibition", "setting": "Plasmodium falciparum [1]", "value": 93, "unit": "%"}, {"measurement": "Inhibition", "setting": "Plasmodium falciparum [2]", "value": 16, "unit": "%"}, {"measurement": "Inhibition", "setting": "HepG2", "value": 0, "unit": "%"}]}, {"smiles": "CCOc1ccc(C(=O)Nc2cc(Br)c3c(c2)CNCC3)cc1C#N.Cl", "values": [{"measurement": "Inhibition", "setting": "Plasmodium falciparum [1]", "value": 97, "unit": "%"}, {"measurement": "Inhibition", "setting": "Plasmodium falciparum [2]", "value": 32, "unit": "%"}, {"measurement": "Inhibition", "setting": "HepG2", "value": 17, "unit": "%"}]}, {"smiles": "O=C(NC1CC1)c1cnc(N2CCC(OCc3ccccc3)CC2)c(Cl)c1.O=C(O)C(F)(F)F", "values": [{"measurement": "Inhibition", "setting": "Plasmodium falciparum [1]", "value": 90, "unit": "%"}, {"measurement": "Inhibition", "setting": "Plasmodium falciparum [2]", "value": 71, "unit": "%"}, {"measurement": "Inhibition", "setting": "HepG2", "value": 0, "unit": "%"}]}, {"smiles": "O=C(N[C@H]1CCN(Cc2ccc(OCCN3CCCC3)c3ccccc23)C1)c1ccc(Cl)c(Cl)c1.O=C(O)C(F)(F)F", "values": [{"measurement": "Inhibition", "setting": "Plasmodium falciparum [1]", "value": 100, "unit": "%"}, {"measurement": "Inhibition", "setting": "Plasmodium falciparum [2]", "value": 51, "unit": "%"}, {"measurement": "Inhibition", "setting": "HepG2", "value": 90, "unit": "%"}]}, {"smiles": "COc1ccc(Nc2nc(NC3CCCC3)cc(-c3ccc(OC)cc3)n2)cc1", "values": [{"measurement": "Inhibition", "setting": "Plasmodium falciparum [1]", "value": 86, "unit": "%"}, {"measurement": "Inhibition", "setting": "Plasmodium falciparum [2]", "value": 15, "unit": "%"}, {"measurement": "Inhibition", "setting": "HepG2", "value": 12, "unit": "%"}]}, {"smiles": "Cc1cc(NC(=O)c2ccc(-c3ccccc3)cc2)no1", "values": [{"measurement": "Inhibition", "setting": "Plasmodium falciparum [1]", "value": 83, "unit": "%"}, {"measurement": "Inhibition", "setting": "Plasmodium falciparum [2]", "value": 57, "unit": "%"}, {"measurement": "Inhibition", "setting": "HepG2", "value": 5, "unit": "%"}]}, {"smiles": "CCNc1cc(C(=O)N[C@@H](Cc2ccccc2)[C@H](O)CNC(C)(C)c2cccc(OC)c2)cc(N2CCCC2=O)c1.O=CO", "values": [{"measurement": "Inhibition", "setting": "Plasmodium falciparum [1]", "value": 100, "unit": "%"}, {"measurement": "Inhibition", "setting": "Plasmodium falciparum [2]", "value": 99, "unit": "%"}, {"measurement": "Inhibition", "setting": "HepG2", "value": 0, "unit": "%"}]}, {"smiles": "CN(C)CCn1cc(C(=O)c2cc(Cl)ccc2O)cc1-c1nc2ccccc2c(=O)[nH]1", "values": [{"measurement": "Inhibition", "setting": "Plasmodium falciparum [1]", "value": 99, "unit": "%"}, {"measurement": "Inhibition", "setting": "Plasmodium falciparum [2]", "value": 87, "unit": "%"}, {"measurement": "Inhibition", "setting": "HepG2", "value": 16, "unit": "%"}]}, {"smiles": "CCNc1cc(C(=O)N[C@@H](Cc2ccccc2)[C@H](O)CNC(C)(C)Cc2ccccc2)cc(N2CCCC2=O)c1.O=CO", "values": [{"measurement": "Inhibition", "setting": "Plasmodium falciparum [1]", "value": 99, "unit": "%"}, {"measurement": "Inhibition", "setting": "Plasmodium falciparum [2]", "value": 78, "unit": "%"}, {"measurement": "Inhibition", "setting": "HepG2", "value": 1, "unit": "%"}]}, {"smiles": "COc1cc2nc(C)nc(Nc3ccc4c(ccn4Cc4ccccc4)c3)c2cc1OC.Cl", "values": [{"measurement": "Inhibition", "setting": "Plasmodium falciparum [1]", "value": 100, "unit": "%"}, {"measurement": "Inhibition", "setting": "Plasmodium falciparum [2]", "value": 99, "unit": "%"}, {"measurement": "Inhibition", "setting": "HepG2", "value": 2, "unit": "%"}]}, {"smiles": "COc1ccc2[nH]c(C)cc(=NN=Cc3ccncc3)c2c1", "values": [{"measurement": "Inhibition", "setting": "Plasmodium falciparum [1]", "value": 100, "unit": "%"}, {"measurement": "Inhibition", "setting": "Plasmodium falciparum [2]", "value": 68, "unit": "%"}, {"measurement": "Inhibition", "setting": "HepG2", "value": 6, "unit": "%"}]}, {"smiles": "OC1CCC(Nc2ccc3ncc(-c4ccc5ccccc5c4)n3n2)CC1", "note": "(stereo not drawn)", "values": [{"measurement": "Inhibition", "setting": "Plasmodium falciparum [1]", "value": 95, "unit": "%"}, {"measurement": "Inhibition", "setting": "Plasmodium falciparum [2]", "value": 94, "unit": "%"}, {"measurement": "Inhibition", "setting": "HepG2", "value": 52, "unit": "%"}]}, {"smiles": "CCC[C@@H]([C@@H](CC1CCCCC1)C(=O)N[C@@H](CCOC(=O)NCC)C(=O)Nc1nccs1)N(O)C=O", "values": [{"measurement": "Inhibition", "setting": "Plasmodium falciparum [1]", "value": 100, "unit": "%"}, {"measurement": "Inhibition", "setting": "Plasmodium falciparum [2]", "value": 79, "unit": "%"}, {"measurement": "Inhibition", "setting": "HepG2", "value": 0, "unit": "%"}]}, {"smiles": "COc1cc2nc(N3CCC(CNC(=O)c4ccc(-c5ccc(C#N)cc5C)cc4)CC3)nc(N)c2cc1OC", "values": [{"measurement": "Inhibition", "setting": "Plasmodium falciparum [1]", "value": 100, "unit": "%"}, {"measurement": "Inhibition", "setting": "Plasmodium falciparum [2]", "value": 99, "unit": "%"}, {"measurement": "Inhibition", "setting": "HepG2", "value": 28, "unit": "%"}]}, {"smiles": "CCCN1CCN(CCCNC(=O)c2cc3c(Cl)nc4ccc(C)cc4c3s2)CC1", "values": [{"measurement": "Inhibition", "setting": "Plasmodium falciparum [1]", "value": 97, "unit": "%"}, {"measurement": "Inhibition", "setting": "Plasmodium falciparum [2]", "value": 27, "unit": "%"}, {"measurement": "Inhibition", "setting": "HepG2", "value": 18, "unit": "%"}]}, {"smiles": "O=C(Nc1ccc(-c2cccc(-c3nc4cc(C(F)(F)F)ccc4[nH]3)c2)cc1)c1cccnc1", "values": [{"measurement": "Inhibition", "setting": "Plasmodium falciparum [1]", "value": 100, "unit": "%"}, {"measurement": "Inhibition", "setting": "Plasmodium falciparum [2]", "value": 24, "unit": "%"}, {"measurement": "Inhibition", "setting": "HepG2", "value": 74, "unit": "%"}]}, {"smiles": "CCCNc1nc(NCc2c(C)cccc2C)nc(NC(C)(C)C)n1", "values": [{"measurement": "Inhibition", "setting": "Plasmodium falciparum [1]", "value": 91, "unit": "%"}, {"measurement": "Inhibition", "setting": "Plasmodium falciparum [2]", "value": 89, "unit": "%"}, {"measurement": "Inhibition", "setting": "HepG2", "value": 15, "unit": "%"}]}, {"smiles": "O=C(O[C@@H]1CN[C@H](C#Cc2cc3c(Nc4ccc5c(cnn5Cc5ccccc5)c4)ncnc3s2)C1)N1CCCC1", "values": [{"measurement": "Inhibition", "setting": "Plasmodium falciparum [1]", "value": 99, "unit": "%"}, {"measurement": "Inhibition", "setting": "Plasmodium falciparum [2]", "value": 87, "unit": "%"}, {"measurement": "Inhibition", "setting": "HepG2", "value": 8, "unit": "%"}]}, {"smiles": "O=c1cnc2ccc(F)cc2n1CCN1CCC(NCc2cc(-c3ccccc3)cs2)CC1", "values": [{"measurement": "Inhibition", "setting": "Plasmodium falciparum [1]", "value": 91, "unit": "%"}, {"measurement": "Inhibition", "setting": "Plasmodium falciparum [2]", "value": 14, "unit": "%"}, {"measurement": "Inhibition", "setting": "HepG2", "value": 0, "unit": "%"}]}, {"smiles": "CCN(CC)C(=O)C1CCN(C(C(=O)N2CCN(CC(=O)N3CCCC3)CC2)c2cc3ccccc3o2)CC1", "note": "(stereo not drawn)", "values": [{"measurement": "Inhibition", "setting": "Plasmodium falciparum [1]", "value": 98, "unit": "%"}, {"measurement": "Inhibition", "setting": "Plasmodium falciparum [2]", "value": 4, "unit": "%"}, {"measurement": "Inhibition", "setting": "HepG2", "value": 0, "unit": "%"}]}, {"smiles": "Cc1nnsc1C(=O)Nc1cccc(-c2cccc(-c3nc4ccccc4[nH]3)c2)c1", "values": [{"measurement": "Inhibition", "setting": "Plasmodium falciparum [1]", "value": 100, "unit": "%"}, {"measurement": "Inhibition", "setting": "Plasmodium falciparum [2]", "value": 34, "unit": "%"}, {"measurement": "Inhibition", "setting": "HepG2", "value": 14, "unit": "%"}]}]}
